21 molecules from PubChem BioAssay (NCATS) can be followed below.

Results filed as inconclusive are left out. A number with no mark means an inactive call. Activity calls are given as the source filed them. The call rests on the fitted dose curve; in most records, active means well fitted inhibition curve with a large enough effect; inconclusive means small, poorly fitted or top-dose-only effect; inactive means flat fitted curve, though single readings scatter.

The assay relates to Zika virus NS2B-NS3 protease. Put plainly: Primary screen GU AMC qHTS for Zika virus inhibitors (AID 1347154).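 Further: 0% = no-inhibitor control and -100% = no-enzyme control; nearly all actives have a fitted effect of over 70% in size.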 Particulars: Zika NS2B-NS3 unlinked protease, AMC fluorogenic substrate; series mostly up to 54.1 µM; activity change, negative = inhibition: at the top concentration. In short, it runs like this: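 Unlinked Zika NS2B hydrophilic domain–NS3 protease complex at 25 nM in 10 mM Tris-HCl pH 8.0, 0.01% Tween 20, with an AMC peptide substrate. Fluorescence change (340/450 nm) over 15 min at room temperature, normalized to controls, fitted to 4-parameter Hill.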
Consider `CC(=O)OCC(COC(C)=O)OC(C)=O`, for which the “activity change, negative = inhibition” value is -0.381%.
Same read-out and setting: the result for `CCc1cccc(CC)c1NC(=O)CN(CC(=O)O)CC(=O)O` reads 2.38%.
In the case of `O=C(O)Cc1ccc(CCNS(=O)(=O)c2ccc(Cl)cc2)cc1`, the “activity change, negative = inhibition” value is -0.329%.
On the same count and under the same terms, next, `Cc1cccc(C)c1NC(=O)CC12CCCN1CCC2`: -3%; `CC1(C)S[C@@H]2[C@H](NC(=O)C(C(=O)O)c3ccccc3)C(=O)N2[C@H]1C(=O)O` (stereo partly specified): -4.44%; `O=C(/C=C/c1ccccc1)OCc1ccccc1`: -8.06%.
Same read-out and setting: the result for `CN1CCCN=C1COC(=O)C(O)(c1ccccc1)C1CCCCC1` (stereo unspecified) reads -4.75%; that for `COc1ccccc1OCC(O)CO` (stereo unspecified), -1.33%; that for `Cc1ncc(CO)c(CN)c1O`, -11.9%.
Take `C=CCN1C[C@H](C(=O)N(CCCN(C)C)C(=O)NCC)C[C@@H]2c3cccc4[nH]cc(c34)C[C@H]21`: the Potency result is “inactive”.
With `C[C@@H](c1ncncc1F)C(O)(Cn1cncn1)c1ccc(F)cc1F` (stereo partly specified), the “activity change, negative = inhibition” value was 7.44%.
Still for that read-out and setting: next, `CC(C)CCOC(=O)c1ccc(N(C)C)cc1`: -5.3%; `CC1CC(OC(=O)c2ccccc2O)CC(C)(C)C1` (stereo unspecified): 0.356%.
`C[C@@H](N)C(=O)O`: the Potency result is “inactive”.
Regarding `CC(CSC(=O)c1ccccc1)C(=O)N1C[C@@H](Sc2ccccc2)C[C@H]1C(=O)O` (stereo partly specified), the “activity change, negative = inhibition” value is 7.5% [at 25.8 µM].
As for `O=C(O)COC(=O)Cc1ccccc1Nc1c(Cl)cccc1Cl`, the “activity change, negative = inhibition” value is 2.23%.
On the same count and under the same terms, the result for `NC(=O)NS(=O)(=O)c1ccc(N)cc1` reads -5.53%; that for `C[C@@H]1CCC[C@H](C)N1`, -0.379%.
On the same count and under the same terms, the result for `CCCCCCCC(=O)OCC(O)CO` (stereo unspecified) reads 0.755%.
The same measure, in the same setting: next, `Nc1ccc(S(=O)(=O)c2ccc(N)cc2)cc1`: -2.42%; `C/C=C1\[C@H]2C=C(C)C[C@]1(N)c1ccc(=O)[nH]c1C2`: 4.65%.
